In PubChem BioAssay AID1159580 (chemical genetic matrix, 2015):
Among all 5,500 compounds or so, about 2,000 (36%) were called active. Another 18% or so got no clear call; they are omitted. Cut-off read from the data, not from the text of the source: active = normalized growth mostly below about 0.91 (no sharp cut-off); inconclusive = no clear call, values can overlap the other calls; inactive = mostly above about 0.92. The list shows a part of the results.

Experiment: chemical genetic growth profiling, strain panel (AID 1159580);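 note: tested at 20 µM; growth read once vehicle control cultures reached saturation at 30 °C; 1 = growth at the plate median or of vehicle wells; lower values mean less growth of the strain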
Details: S. cerevisiae deletion strains, growth OD

Measured: normalized growth

O=c1cc(-c2ccc(O)cc2)oc2ccc(O)cc12
inactive: locus YAL021C, strain ccr4, hits give low values 0.99 | locus YAL026C, strain drs2, hits give low values 0.956 | locus YAL030W, strain snc1, hits give low values 0.972 | locus YBL061C, strain skt5, hits give low values 0.964 | locus YBR009C, strain hhf1, hits give low values 0.936 | locus YBR023C, strain chs3, hits give low values 0.987 | locus YBR171W, strain sec66, hits give low values 0.981 | locus YBR231C, strain swc5, hits give low values 0.979 | locus YBR279W, strain paf1, hits give low values 0.978 | locus YCL011C, strain gbp2, hits give low values 0.949 | locus YCL016C, strain dcc1, hits give low values 0.981 | locus YCL061C, strain MRC1, hits give low values 0.987 | locus YCL069W, strain vba3, hits give low values 0.98 | locus YCR088W, strain abp1, hits give low values 0.977 | locus YDL005C, strain med2, hits give low values 0.969 | locus YDL040C, strain nat1, hits give low values 0.985 | locus YDR001C, strain nth1, hits give low values 0.97 | locus YDR069C, strain doa4, hits give low values 0.922 | locus YDR137W, strain rgp1, hits give low values 0.96 | locus YDR159W, strain sac3, hits give low values 0.954 | locus YDR195W, strain ref2 0.943 | locus YDR297W, strain sur2, hits give low values 0.958 | locus YDR334W, strain swr1, hits give low values 0.976 | locus YDR335W, strain msn5, hits give low values 0.979 | locus YDR392W, strain spt3, hits give low values 0.935 | locus YEL003W, strain gim4, hits give low values 0.97 | locus YEL037C, strain rad23, hits give low values 0.971 | locus YEL061C, strain CIN8 (second series), hits give low values 0.952 | locus YER015W, strain faa2, hits give low values 0.997 | locus YER016W, strain bim1, hits give low values 0.983 | locus YER111C, strain swi4, hits give low values 0.973 | locus YER155C, strain BEM2 (second series), hits give low values 0.963 | locus YFR010W, strain ubp6, hits give low values 0.938 | locus YGL167C, strain pmr1, hits give low values 0.949 | locus YGL173C, strain kem1, hits give low values 0.961 | locus YGL227W, strain vid30, hits give low values 0.96 | locus YGL240W, strain doc1, hits give low values 0.964 | locus YGL253W, strain hxk2, hits give low values 0.992 | locus YHR013C, strain ard1, hits give low values 0.938 | locus YHR027C, strain rpn1, hits give low values 0.962 | locus YHR030C, strain SLT2, hits give low values 0.989 | locus YHR079C, strain IRE1, hits give low values 0.992 | locus YHR142W, strain chs7, hits give low values 0.976 | locus YJL092W, strain hpr5, hits give low values 0.984 | locus YJL095W, strain BCK1 (second series), hits give low values 0.978 | locus YJL095W, strain BCK1, hits give low values 1 | locus YJL115W, strain asf1, hits give low values 0.978 | locus YJL129C, strain trk1, hits give low values 0.942 | locus YJL154C, strain vps35, hits give low values 0.991 | locus YJL164C, strain tpk1, hits give low values 0.958 | locus YJL166W, strain qcr8, hits give low values 0.977 | locus YJL187C, strain SWE1, hits give low values 0.973 | locus YJR066W, strain TOR1, hits give low values 0.933 | locus YKL160W, strain elf1, hits give low values 0.987 | locus YKR026C, strain gcn3, hits give low values 0.963 | locus YKR091W, strain srl3, hits give low values 0.984 | locus YLL001W, strain dnm1, hits give low values 0.964 | locus YLL026W, hits give low values 0.986 | locus YLL041C, strain sdh2, hits give low values 0.995 | locus YLR027C, strain aat2, hits give low values 0.971 | locus YLR113W, strain HOG1, hits give low values 0.951 | locus YLR221C, strain rsa3, hits give low values 0.988 | locus YLR258W, strain gsy2, hits give low values 0.977 | locus YLR262C, strain YPT6 (second series), hits give low values 0.959 | locus YLR320W, strain mms22, hits give low values 0.964 | locus YLR342W, strain FKS1, hits give low values 0.97 | locus YLR357W, strain rsc2, hits give low values 0.982 | locus YLR370C, strain arc18, hits give low values 0.947 | locus YLR384C, strain iki3, hits give low values 0.969 | locus YML120C, strain ndi1, hits give low values 0.956 | locus YMR058W, strain fet3, hits give low values 0.961 | locus YMR125W, strain sto1, hits give low values 0.947 | locus YMR129W, hits give low values 0.973 | locus YMR205C, strain PFK2, hits give low values 0.946 | locus YMR231W, strain pep5, hits give low values 0.974 | locus YNL071W, strain lat1, hits give low values 0.984 | locus YNL183C, strain NPR1, hits give low values 0.932 | locus YNL209W, strain ssb2, hits give low values 0.975 | locus YNL248C, strain rpa49, hits give low values 0.988 | locus YNL322C, strain KRE1 (second series), hits give low values 0.97 | locus YNR049C, strain mso1, hits give low values 0.989 | locus YOR001W, strain rrp6, hits give low values 0.991 | locus YOR070C, strain gyp1, hits give low values 0.988 | locus YOR080W, strain dia2, hits give low values 0.967 | locus YOR083W, strain WHI5, hits give low values 0.918 | locus YOR106W, strain vam3, hits give low values 0.974 | locus YOR231W, strain MKK1, hits give low values 0.968 | locus YOR265W, strain rbl2, hits give low values 0.961 | locus YOR270C, strain vph1, hits give low values 0.919 | locus YOR290C, strain snf2, hits give low values 0.943 | locus YPL051W, strain arl3, hits give low values 0.971 | locus YPL078C, strain atp4, hits give low values 0.987 | locus YPL106C, strain sse1, hits give low values 0.888 | locus YPL240C, strain hsp82, hits give low values 0.981 | locus YPL256C, strain CLN2, hits give low values 0.973
